Measured values reported in PubChem BioAssay AID720690 (Broad Institute, 2013).
Entries with a potency or affinity are not part of this list. The source made the active and inactive calls.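 The calls were made as follows: active = every repeat run showing a signal drop whose fitted half-maximal concentration is at most twice the top tested concentration; inconclusive = repeat runs disagree, or flat partial drop, or poor fit; inactive = the rest.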

Assay: general mammalian cell viability loss – activator set, cherry-pick, cytotoxicity control for miR-122 modulator project, dose response (AID 720690)
Settings: HEK293T viability, CellTiter-Glo luminescence, 48 h; series mostly up to 26 µM

SMILES | outcome
CC(C)NC(=O)Nc1ccc2c(c1)C(=O)N(C)[C@@H]1CC[C@@H](CC(=O)NCC(F)(F)F)O[C@@H]1CO2 | inactive
CCCNC(=O)Nc1ccc2c(c1)C(=O)N(C)[C@@H]1CC[C@H](CC(=O)O)O[C@H]1CO2 | inactive
CCN(C[C@@H]1[C@@H](c2ccccc2)[C@H](CO)N1C(C)=O)C(=O)NC(C)C | inactive
C/C=C/c1ccc([C@H]2[C@@H](CO)N(C(=O)C3CC3)[C@H]2CNC(=O)NC(C)C)cc1 | inactive
C[C@@H]1CN([C@@H](C)CO)C(=O)c2cc(NC(=O)Nc3cccc4ccccc34)ccc2O[C@@H](C)CCCCO[C@H]1CN(C)CC1CCCCC1 | inactive
COCCN(C[C@@H]1[C@@H](c2ccccc2)[C@H](CO)N1C(=O)C1CCC1)C(C)=O | inactive
CN(C)CCCNC(=O)C[C@@H]1CC[C@@H]2[C@@H](COc3ccc(NC(=O)NC4CCCC4)cc3C(=O)N2C)O1 | inactive
CC(=O)Oc1ccc2c(c1)C(=O)c1ccccc1CO2 | inactive
C=CCNC(=S)NNC(=O)c1cccn(Cc2ccc(Cl)c(Cl)c2)c1=O | inactive
CCC(=O)N1[C@H](CO)[C@@H](c2ccccc2)[C@H]1CN(C(C)C)S(C)(=O)=O | inactive
Cc1onc(-c2ccccc2)c1C(=O)NCc1ccccn1 | inactive
C/C=C/c1ccc([C@H]2[C@@H](CNC(=O)CC)N(Cc3ccccn3)[C@H]2CO)cc1 | inactive
CN1C(=O)c2cc(NC(=O)Nc3ccccc3Cl)ccc2OC[C@H]2O[C@H](CC(=O)O)CC[C@H]21 | inactive
C/C=C/c1ccc([C@@H]2[C@@H](CO)N[C@@H]2CN(CC)C(=O)CN2CCOCC2)cc1 | inactive
